# Results from the supplement of paper PMC8728848.
# The sample as a whole holds a higher share of the strongest signals than the screen did.
# B1: MSMEG3662-2a (Mycobacterium smegmatis), A0QYH7_MYCS2 (protein)
# chain: MGDTLTAGQKLERGGSLQSGNGAYTLTLQDDGNLVLYARDKAVWSTGTNGQDVVRAEVQTDGNFVLYTAEKPVWHTDTKGKKEVKLVLQDDRNLVLYAKDGPAWSSKTDTTEPPPPAPEPEKEAEVAPAAAEEAAPAPVAEPAPAEPAPAAPPPAPPAPRTYTVVSGDTLWAIAERFYGDGSKYQQIADASGIANPDLIHPGQVLTIP
# Experiments:
# Test in all cases: glycan array binding signal (z-score within array); higher = stronger binding
# Conditions in all cases: glycan notation: IUPAC condensed, linker removed
# [1] = target: Fuc(a1-2)Gal(b1-3)GlcNAc(b1-3)GalNAc
# Method in brief: (§1)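 From the Consortium for Functional Glycomics database, 3228 arrays were curated, keeping only those whose protein sequence was available. Binding is given as a within-array Z-score averaged across arrays sharing a protein sequence and across linkers. Negative Z-scores can be read as non-binding.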
# [2] = target: Fuc(a1-2)Gal(b1-3)[Fuc(a1-4)]GlcNAc(b1-2)Man(a1-3)[Fuc(a1-2)Gal(b1-3)[Fuc(a1-4)]GlcNAc(b1-2)Man(a1-3)]Man(b1-4)GlcNAc(b1-4)GlcNAc
# Method in brief: as §1
# [3] = target: Fuc(a1-2)Gal(b1-4)GlcNAc(b1-3)GalNAc
# Method in brief: as §1
# [4] = target: Fuc(a1-2)Gal(b1-4)GlcNAc(b1-3)[Fuc(a1-2)Gal(b1-4)GlcNAc(b1-6)]GalNAc
# Method in brief: as §1
# [5] = target: Fuc(a1-2)Gal(b1-4)GlcNAc(b1-3)[Fuc(a1-3)[Gal(b1-4)]GlcNAc(b1-6)]Gal(b1-4)Glc
# Method in brief: as §1
# [6] = target: Fuc(a1-2)[Gal(a1-3)]Gal(b1-3)GlcNAc(b1-2)Man(a1-3)[Fuc(a1-2)[Gal(a1-3)]Gal(b1-3)GlcNAc(b1-2)Man(a1-6)]Man(b1-4)GlcNAc(b1-4)GlcNAc
# Method in brief: as §1
# [7] = target: Fuc(a1-2)[Gal(a1-3)]Gal(b1-4)Glc
# Method in brief: as §1
# [8] = target: Fuc(a1-2)[Gal(a1-3)]Gal(b1-4)GlcNAc(b1-3)[Fuc(a1-2)[Gal(a1-3)]Gal(b1-4)GlcNAc(b1-6)]GalNAc
# Method in brief: as §1
# [9] = target: Fuc(a1-2)[Gal(a1-3)]Gal(b1-4)GlcNAc(b1-6)GalNAc
# Method in brief: as §1
# [10] = target: Fuc(a1-2)[GalNAc(a1-3)]Gal(b1-4)GlcNAc(b1-2)Man
# Method in brief: as §1
# [11] = target: Fuc(a1-3)[Gal3S(b1-4)]GlcNAc
# Method in brief: as §1
# [12] = target: Fuc(a1-3)[GalNAc(b1-4)]GlcNAc
# Method in brief: as §1
# Fuc(a1-4)GlcNAc = target: Fuc(a1-4)GlcNAc
# Method in brief: as §1
# [13] = target: Gal(a1-3)[Gal(a1-4)]Gal(b1-4)GlcNAc
# Method in brief: as §1
# [14] = target: Gal(b1-3)GlcNAc(b1-3)Gal(b1-4)GlcNAc(b1-2)[Gal(b1-3)GlcNAc(b1-3)Gal(b1-4)GlcNAc(b1-6)]Man(a1-6)[Gal(b1-3)GlcNAc(b1-3)Gal(b1-4)GlcNAc(b1-2)Man(a1-3)]Man(b1-4)GlcNAc(b1-4)[Fuc(a1-6)]GlcNAc
# Method in brief: as §1
# [15] = target: Gal(b1-3)[Neu5Ac(a2-6)]GalNAc
# Method in brief: as §1
# [16] = target: Gal(b1-3)[Neu5Ac(b2-6)]GalNAc
# Method in brief: as §1
# [17] = target: Gal(b1-4)GlcNAc(a1-6)Gal(b1-4)GlcNAc
# Method in brief: as §1
# [18] = target: Gal(b1-4)GlcNAc(b1-2)[Gal(b1-4)GlcNAc(b1-4)]Man(a1-3)[Gal(b1-4)GlcNAc(b1-2)[Gal(b1-4)GlcNAc(b1-6)]Man(a1-6)]Man(b1-4)GlcNAc(b1-4)GlcNAc
# Method in brief: as §1
# [19] = target: Gal(b1-4)GlcNAc(b1-2)[Gal(b1-4)GlcNAc(b1-4)]Man(a1-3)[GlcNAc(b1-4)][Gal(b1-4)GlcNAc(b1-2)[Gal(b1-4)GlcNAc(b1-6)]Man(a1-6)]Man(b1-4)GlcNAc(b1-4)GlcNAc
# Method in brief: as §1
# [20] = target: Gal(b1-4)GlcNAc(b1-3)Gal(b1-4)GlcNAc(b1-3)Gal(b1-4)GlcNAc(b1-3)Gal(b1-4)GlcNAc(b1-3)Gal(b1-4)GlcNAc(b1-2)Man(a1-3)[Gal(b1-4)GlcNAc(b1-3)Gal(b1-4)GlcNAc(b1-3)Gal(b1-4)GlcNAc(b1-3)Gal(b1-4)GlcNAc(b1-3)Gal(b1-4)GlcNAc(b1-2)Man(a1-6)]Man(b1-4)GlcNAc(b1-4)[Fuc(a1-6)]GlcNAc
# Method in brief: as §1
# [21] = target: Gal(b1-4)GlcNAc(b1-3)Gal(b1-4)GlcNAc(b1-3)[Gal(b1-4)GlcNAc(b1-3)Gal(b1-4)GlcNAc(b1-6)]GalNAc
# Method in brief: as §1
# Gal3S(b1-4)Glc6S = target: Gal3S(b1-4)Glc6S
# Method in brief: as §1
# Gal6P(b1-4)GlcNAc = target: Gal6P(b1-4)GlcNAc
# Method in brief: as §1
# [22] = target: Glc(a1-6)Glc(a1-6)Glc(a1-6)Glc
# Method in brief: as §1
# [23] = target: GlcNAc(b1-3)Gal(b1-4)GlcNAc(b1-2)[GlcNAc(b1-3)Gal(b1-4)GlcNAc(b1-6)]Man(a1-6)[GlcNAc(b1-3)Gal(b1-4)GlcNAc(b1-2)Man(a1-3)]Man(b1-4)GlcNAc(b1-4)GlcNAc
# Method in brief: as §1
# [24] = target: GlcNAc(b1-3)Gal(b1-4)GlcNAc(b1-3)Gal(b1-4)GlcNAc
# Method in brief: as §1
# [25] = target: GlcNAc(b1-3)Gal(b1-4)GlcNAc(b1-3)GalNAc
# Method in brief: as §1
# [26] = target: GlcNAc(b1-4)GlcNAc(b1-4)GlcNAc
# Method in brief: as §1
# [27] = target: GlcNAc(b1-4)GlcNAc(b1-4)GlcNAc(b1-4)GlcNAc(b1-4)GlcNAc
# Method in brief: as §1
# [28] = target: GlcNAc(b1-4)GlcNAc(b1-4)GlcNAc(b1-4)GlcNAc(b1-4)GlcNAc(b1-4)GlcNAc
# Method in brief: as §1
# MurNAc(b1-4)GlcNAc = target: MurNAc(b1-4)GlcNAc
# Method in brief: as §1
# [29] = target: Neu5Ac(a2-3)Gal(b1-3)GlcNAc
# Method in brief: as §1
# Neu5Ac(a2-3)Gal(b1-4)Glc = target: Neu5Ac(a2-3)Gal(b1-4)Glc
# Method in brief: as §1
# [30] = target: Neu5Ac(a2-3)Gal(b1-4)GlcNAc(b1-3)Gal
# Method in brief: as §1
# [31] = target: Neu5Ac(a2-3)Gal(b1-4)GlcNAc(b1-3)Gal(b1-4)GlcNAc
# Method in brief: as §1
# [32] = target: Neu5Ac(a2-3)Gal(b1-4)GlcNAc(b1-6)GalNAc
# Method in brief: as §1
# [33] = target: Neu5Ac(a2-3)Gal(b1-4)[Fuc(a1-3)]GlcNAc
# Method in brief: as §1
# [34] = target: Neu5Ac(a2-3)Gal(b1-4)[Fuc(a1-3)]GlcNAc(b1-3)Gal(b1-4)[Fuc(a1-3)]GlcNAc(b1-3)Gal(b1-4)[Fuc(a1-3)]GlcNAc
# Method in brief: as §1
# [35] = target: Neu5Ac(a2-3)Gal(b1-4)[Fuc(a1-3)]GlcNAc(b1-3)GalNAc
# Method in brief: as §1
# Neu5Ac(a2-3)GalNAc = target: Neu5Ac(a2-3)GalNAc
# Method in brief: as §1
# [36] = target: Neu5Ac(a2-3)[Neu5Ac(a2-6)]GalNAc
# Method in brief: as §1
# Neu5Ac(a2-6)Gal(b1-4)Glc = target: Neu5Ac(a2-6)Gal(b1-4)Glc
# Method in brief: as §1
# [37] = target: Neu5Ac(a2-6)Gal(b1-4)GlcNAc(b1-2)Man(a1-3)[Neu5Ac(a2-6)Gal(b1-4)GlcNAc(b1-2)Man(a1-6)]Man(b1-4)GlcNAc(b1-4)GlcNAc
# Method in brief: as §1
# [38] = target: Neu5Ac(a2-6)Gal(b1-4)GlcNAc(b1-2)Man(a1-6)[Man(a1-3)]Man(b1-4)GlcNAc(b1-4)GlcNAc
# Method in brief: as §1
# [39] = target: Neu5Ac(a2-6)Gal(b1-4)GlcNAc(b1-3)Gal(b1-4)GlcNAc(b1-3)Gal(b1-4)GlcNAc(b1-2)Man(a1-3)[Neu5Ac(a2-6)Gal(b1-4)GlcNAc(b1-3)Gal(b1-4)GlcNAc(b1-3)Gal(b1-4)GlcNAc(b1-2)Man(a1-6)]GalNAc
# Method in brief: as §1
# [40] = target: Neu5Ac(a2-6)Gal(b1-4)GlcNAc(b1-3)Gal(b1-4)[Fuc(a1-3)]GlcNAc(b1-3)Gal(b1-4)[Fuc(a1-3)]GlcNAc
# Method in brief: as §1
# [41] = target: Neu5Ac(a2-6)GlcNAc(b1-4)GlcNAc(b1-4)GlcNAc
# Method in brief: as §1
# [42] = target: Neu5Ac(a2-8)Neu5Ac(a2-3)Gal(b1-3)GalNAc(b1-4)[Neu5Ac(a2-8)Neu5Ac(a2-3)]Gal(b1-4)Glc
# Method in brief: as §1
# [43] = target: Neu5Ac(a2-8)Neu5Ac(a2-8)Neu5Ac
# Method in brief: as §1
binder,measurement,setting,value
B1,glycan array binding signal (z-score),[1],-0.084
same,glycan array binding signal (z-score),[2],0.02
same,glycan array binding signal (z-score),[3],0.35
same,glycan array binding signal (z-score),[4],-0.023
same,glycan array binding signal (z-score),[5],-0.103
same,glycan array binding signal (z-score),[6],-0.102
same,glycan array binding signal (z-score),[7],-0.24
same,glycan array binding signal (z-score),[8],0.285
same,glycan array binding signal (z-score),[9],-0.124
same,glycan array binding signal (z-score),[10],-0.046
same,glycan array binding signal (z-score),[11],-0.028
same,glycan array binding signal (z-score),[12],0.413
same,glycan array binding signal (z-score),Fuc(a1-4)GlcNAc,11.1
same,glycan array binding signal (z-score),[13],-0.039
same,glycan array binding signal (z-score),[14],0.25
same,glycan array binding signal (z-score),[15],-0.105
same,glycan array binding signal (z-score),[16],0.064
same,glycan array binding signal (z-score),[17],-0.067
same,glycan array binding signal (z-score),[18],-0.118
same,glycan array binding signal (z-score),[19],-0.186
same,glycan array binding signal (z-score),[20],0.159
same,glycan array binding signal (z-score),[21],0.038
same,glycan array binding signal (z-score),Gal3S(b1-4)Glc6S,-0.107
same,glycan array binding signal (z-score),Gal6P(b1-4)GlcNAc,-0.205
same,glycan array binding signal (z-score),[22],-0.182
same,glycan array binding signal (z-score),[23],-0.017
same,glycan array binding signal (z-score),[24],-0.131
same,glycan array binding signal (z-score),[25],-0.121
same,glycan array binding signal (z-score),[26],3.59
same,glycan array binding signal (z-score),[27],8.12
same,glycan array binding signal (z-score),[28],13.9
same,glycan array binding signal (z-score),MurNAc(b1-4)GlcNAc,1.49
same,glycan array binding signal (z-score),[29],-0.039
same,glycan array binding signal (z-score),Neu5Ac(a2-3)Gal(b1-4)Glc,0.572
same,glycan array binding signal (z-score),[30],-0.15
same,glycan array binding signal (z-score),[31],0.065
same,glycan array binding signal (z-score),[32],-0.234
same,glycan array binding signal (z-score),[33],-0.124
same,glycan array binding signal (z-score),[34],-0.044
same,glycan array binding signal (z-score),[35],0.43
same,glycan array binding signal (z-score),Neu5Ac(a2-3)GalNAc,-0.06
same,glycan array binding signal (z-score),[36],-0.161
same,glycan array binding signal (z-score),Neu5Ac(a2-6)Gal(b1-4)Glc,-0.068
same,glycan array binding signal (z-score),[37],-0.046
same,glycan array binding signal (z-score),[38],-0.14
same,glycan array binding signal (z-score),[39],0.293
same,glycan array binding signal (z-score),[40],-0.129
same,glycan array binding signal (z-score),[41],1.58
same,glycan array binding signal (z-score),[42],0.097
same,glycan array binding signal (z-score),[43],-0.147
